Measurements published in PubChem BioAssay (NCI).
This is part of a sample that, as a whole, favours compounds with a hit. Of some 83,000 tested, about 20% had one in any assay.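 Step 1: grow cells in 96-well plates. Step 2: add test compound at a single concentration. Step 3: incubate 48 h. Step 4: record percent growth.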 Calls of active or inactive are those of the source. The calls were made as follows: active = growth percent below 10; inactive = the rest.

Experiments:
Assay in all cases: NCI-60 one-dose screen, 48 h (100 = growth as untreated, 0 = no growth, -100 = all killed)
Details in all cases: 10 µM unless noted
NCI-H23 lung = test system: NCI-H23 lung
NCI-H226 lung = test system: NCI-H226 lung
NCI-H322M lung = test system: NCI-H322M lung
HOP-62 NSCLC = test system: HOP-62 NSCLC
NCI-H460 lung = test system: NCI-H460 lung
NCI-H522 lung = test system: NCI-H522 lung
A549/ATCC NSCLC = test system: A549/ATCC NSCLC
786-0 renal = test system: 786-0 renal
COLO 205 colon = test system: COLO 205 colon
DU-145 prostate = test system: DU-145 prostate
K-562 leukemia = test system: K-562 leukemia
MALME-3M melanoma = test system: MALME-3M melanoma
MDA-MB-231 breast = test system: MDA-MB-231 breast
RXF 393 renal = test system: RXF 393 renal
SF-268 CNS = test system: SF-268 CNS
SF-295 CNS = test system: SF-295 CNS
SF-539 CNS = test system: SF-539 CNS
UACC-257 melanoma = test system: UACC-257 melanoma
M14 melanoma = test system: M14 melanoma

Measured: growth

CCN(CC)C(=O)O/N=C(/C)c1ccccc1
inactive: NCI-H23 lung 95.1% | NCI-H226 lung 114% | NCI-H322M lung 102% | HOP-62 NSCLC 110% | NCI-H460 lung 110% | NCI-H522 lung 92.1% | A549/ATCC NSCLC 96.1% | 786-0 renal 96.6% | COLO 205 colon 115% | DU-145 prostate 100% | K-562 leukemia 102% | MALME-3M melanoma 130% | MDA-MB-231 breast 91% | RXF 393 renal 102% | SF-268 CNS 104% | SF-295 CNS 105% | SF-539 CNS 88.1% | UACC-257 melanoma 105% | M14 melanoma 101%

ClC1(Cl)C2CCCCCCC21 (centres undefined)
inactive: NCI-H23 lung 107% | NCI-H226 lung 103% | NCI-H322M lung 109% | HOP-62 NSCLC 108% | NCI-H460 lung 107% | NCI-H522 lung 84.5% | A549/ATCC NSCLC 98.2% | 786-0 renal 94.9% | COLO 205 colon 129% | DU-145 prostate 121% | K-562 leukemia 97.8% | MALME-3M melanoma 107% | MDA-MB-231 breast 122% | RXF 393 renal 117% | SF-268 CNS 112% | SF-295 CNS 101% | SF-539 CNS 117% | UACC-257 melanoma 106% | M14 melanoma 98.7%

CC1=CC(=O)OC1C/C=C(\C)CCC1[C@@]2(C)CCC[C@@](C)(C(=O)O)C2CC[C@@]1(C)O (some centres undefined)
inactive: NCI-H23 lung 68.4% | NCI-H226 lung 43.7% | NCI-H322M lung 55% | HOP-62 NSCLC 51.7% | NCI-H522 lung 59.3% | A549/ATCC NSCLC 29.3% | 786-0 renal 54.6% | COLO 205 colon 86.7% | DU-145 prostate 36.8% | K-562 leukemia 28.4% | MALME-3M melanoma 58.4% | MDA-MB-231 breast 34.3% | RXF 393 renal 49.2% | SF-268 CNS 71.4% | SF-295 CNS 85.5% | SF-539 CNS 81.3% | UACC-257 melanoma 48.6% | M14 melanoma 25.7%
active: NCI-H460 lung 9.27%

O=C(c1ccccc1)c1cccc(C(Br)Br)c1
inactive: NCI-H23 lung 92.8% | NCI-H226 lung 101% | NCI-H322M lung 95.1% | HOP-62 NSCLC 86.7% | NCI-H460 lung 66.4% | NCI-H522 lung 66% | A549/ATCC NSCLC 86.9% | 786-0 renal 100% | COLO 205 colon 96.6% | DU-145 prostate 93.7% | K-562 leukemia 46.4% | MALME-3M melanoma 88.9% | MDA-MB-231 breast 103% | RXF 393 renal 95.7% | SF-268 CNS 95.5% | SF-295 CNS 76.2% | SF-539 CNS 95.2% | UACC-257 melanoma 105% | M14 melanoma 72.1%

CCOC(=O)Cn1c(-c2nonc2NC(=O)c2ccccc2F)nc2ccccc21
inactive: NCI-H23 lung 76.2% | NCI-H226 lung 62.3% | NCI-H322M lung 67.3% | HOP-62 NSCLC 73.2% | NCI-H460 lung 10.2% | NCI-H522 lung 47.6% | A549/ATCC NSCLC 24% | 786-0 renal 46.4% | COLO 205 colon 60.1% | DU-145 prostate 53.2% | K-562 leukemia 31.3% | MALME-3M melanoma 77.4% | MDA-MB-231 breast 62.8% | RXF 393 renal 64.7% | SF-268 CNS 50% | SF-539 CNS 44.7% | UACC-257 melanoma 72.1% | M14 melanoma 61.5%
active: SF-295 CNS 8.34%

CCCCCCCOc1cccc(/C=C2\N=C3SCCCN3C2=O)c1
inactive: NCI-H23 lung 97.3% | NCI-H226 lung 93.7% | NCI-H322M lung 101% | HOP-62 NSCLC 108% | NCI-H460 lung 103% | NCI-H522 lung 62.3% | A549/ATCC NSCLC 91.8% | 786-0 renal 92.5% | COLO 205 colon 92.9% | DU-145 prostate 94.5% | K-562 leukemia 90.4% | MALME-3M melanoma 139% | MDA-MB-231 breast 87.7% | RXF 393 renal 116% | SF-268 CNS 103% | SF-295 CNS 93.8% | SF-539 CNS 111% | UACC-257 melanoma 114% | M14 melanoma 102%

CCn1c(Cc2ccccc2Nc2c(Cl)cccc2Cl)nnc1SCC(=O)Nc1ccccc1C(F)(F)F
inactive: NCI-H23 lung 89.7% | NCI-H226 lung 82.3% | NCI-H322M lung 79.4% | HOP-62 NSCLC 98.1% | NCI-H460 lung 95.8% | NCI-H522 lung 55.5% | A549/ATCC NSCLC 76.8% | 786-0 renal 92% | COLO 205 colon 99.1% | DU-145 prostate 103% | K-562 leukemia 72.5% | MALME-3M melanoma 100% | MDA-MB-231 breast 84.8% | RXF 393 renal 94.6% | SF-268 CNS 100% | SF-295 CNS 90.6% | SF-539 CNS 106% | UACC-257 melanoma 101% | M14 melanoma 92.2%

O=C1/C(=C/N2N=C(c3ccc(Cl)cc3)CC2c2ccccc2O)SC(=S)N1c1cccc(C(F)(F)F)c1 (centres undefined)
inactive: NCI-H23 lung 53.8% | NCI-H226 lung 63.3% | NCI-H322M lung 71.4% | HOP-62 NSCLC 69.1% | NCI-H460 lung 44.6% | NCI-H522 lung 30.3% | A549/ATCC NSCLC 38.6% | 786-0 renal 66.4% | COLO 205 colon 71.2% | DU-145 prostate 63.4% | K-562 leukemia 42.6% | MALME-3M melanoma 79.6% | MDA-MB-231 breast 44% | RXF 393 renal 67.4% | SF-268 CNS 48.1% | SF-295 CNS 64.7% | SF-539 CNS 76.1% | UACC-257 melanoma 94.5% | M14 melanoma 48.2%

CCOC(=O)c1cc(C(=O)OCC)c(C)nc1C
inactive: NCI-H23 lung 102% | NCI-H226 lung 105% | NCI-H322M lung 106% | HOP-62 NSCLC 102% | NCI-H460 lung 111% | NCI-H522 lung 103% | A549/ATCC NSCLC 101% | 786-0 renal 106% | COLO 205 colon 109% | DU-145 prostate 109% | K-562 leukemia 91.4% | MALME-3M melanoma 104% | MDA-MB-231 breast 107% | RXF 393 renal 117% | SF-268 CNS 108% | SF-295 CNS 107% | SF-539 CNS 103% | UACC-257 melanoma 107% | M14 melanoma 111%

O=C1Nc2ccc(Br)cc2/C1=N/c1nc(-c2ccccc2)cs1
inactive: NCI-H23 lung 92.4% | NCI-H226 lung 75.7% | NCI-H322M lung 88% | HOP-62 NSCLC 53.8% | NCI-H460 lung 90.9% | NCI-H522 lung 71.4% | A549/ATCC NSCLC 80.3% | 786-0 renal 85.2% | COLO 205 colon 94.7% | DU-145 prostate 89.3% | K-562 leukemia 82.4% | MALME-3M melanoma 101% | MDA-MB-231 breast 77% | RXF 393 renal 91.7% | SF-268 CNS 79.5% | SF-295 CNS 102% | SF-539 CNS 98.6% | UACC-257 melanoma 78.2% | M14 melanoma 87.5%

Cc1ccc(Nc2cc(Cl)c([N+](=O)[O-])cc2[N+](=O)[O-])cc1
inactive: NCI-H23 lung 63.8% | NCI-H226 lung 25.9% | NCI-H322M lung 86.7% | HOP-62 NSCLC 62.8% | NCI-H460 lung 52.7% | A549/ATCC NSCLC 76.7% | 786-0 renal 23.5% | DU-145 prostate 46.7% | K-562 leukemia 13.3% | MALME-3M melanoma 70.4% | MDA-MB-231 breast 18.3% | SF-268 CNS 27.7% | SF-295 CNS 99.4% | SF-539 CNS 21.7% | UACC-257 melanoma 73.6% | M14 melanoma 34.7%
active: NCI-H522 lung -41.7% | COLO 205 colon -31.2% | RXF 393 renal -41.2%

c1ccc(-c2nnn(-c3ccccc3)n2)cc1
inactive: NCI-H23 lung 105% | NCI-H226 lung 91.4% | NCI-H322M lung 100% | HOP-62 NSCLC 95.8% | NCI-H460 lung 114% | NCI-H522 lung 89.7% | A549/ATCC NSCLC 99.7% | 786-0 renal 104% | COLO 205 colon 117% | DU-145 prostate 127% | K-562 leukemia 89.1% | MALME-3M melanoma 115% | MDA-MB-231 breast 84.6% | RXF 393 renal 102% | SF-268 CNS 109% | SF-295 CNS 106% | SF-539 CNS 105% | UACC-257 melanoma 103% | M14 melanoma 109%

COc1cnc2c(c1)C(=O)c1c-2n(CCCN2CCN(C)CC2)c(=O)c2cc(Cl)ccc12
active: NCI-H460 lung 6.14% | K-562 leukemia -76.1% | M14 melanoma -54.4%
inactive: NCI-H23 lung 47.9% | NCI-H226 lung 30.4% | NCI-H322M lung 49.3% | HOP-62 NSCLC 20.5% | NCI-H522 lung 11.7% | A549/ATCC NSCLC 37.7% | 786-0 renal 21.3% | COLO 205 colon 31.3% | DU-145 prostate 33.1% | MALME-3M melanoma 75.4% | MDA-MB-231 breast 48.6% | RXF 393 renal 46.9% | SF-268 CNS 35.7% | SF-295 CNS 35.5% | SF-539 CNS 14.7% | UACC-257 melanoma 14.1%

Cc1ccccc1C1CC(=O)c2ccccc2C1C (centres undefined)
inactive: NCI-H23 lung 100% | NCI-H226 lung 103% | NCI-H322M lung 114% | HOP-62 NSCLC 104% | NCI-H460 lung 108% | NCI-H522 lung 97.1% | A549/ATCC NSCLC 89.9% | 786-0 renal 102% | COLO 205 colon 104% | DU-145 prostate 109% | K-562 leukemia 97.3% | MALME-3M melanoma 125% | MDA-MB-231 breast 105% | RXF 393 renal 109% | SF-268 CNS 101% | SF-295 CNS 96.3% | SF-539 CNS 93% | UACC-257 melanoma 103% | M14 melanoma 90.6%

O=C1/C=C/[C@@H](O)[C@@H]2C[C@@H](O)C[C@H]2/C=C/CCC[C@H]([C@@H](O)CO)O1
inactive: NCI-H23 lung 93% | NCI-H226 lung 106% | NCI-H322M lung 91.9% | HOP-62 NSCLC 108% | NCI-H460 lung 115% | NCI-H522 lung 92.8% | A549/ATCC NSCLC 96.1% | 786-0 renal 50.3% | COLO 205 colon 94.3% | DU-145 prostate 135% | K-562 leukemia 95.2% | MALME-3M melanoma 64.4% | MDA-MB-231 breast 91.6% | RXF 393 renal 24.9% | SF-268 CNS 60.8% | SF-295 CNS 87.7% | SF-539 CNS 74.3% | UACC-257 melanoma 69.3% | M14 melanoma 68.8%

COc1cc2c(=O)n(CCCN(C)C)c3c4cc[nH]c4ncc3c2cc1OC
inactive: NCI-H23 lung 41.4% | NCI-H226 lung 37.1% | NCI-H322M lung 42.6% | HOP-62 NSCLC 11.8% | NCI-H460 lung 17.6% | A549/ATCC NSCLC 44.1% | 786-0 renal 33.7% | COLO 205 colon 13.2% | DU-145 prostate 30.8% | K-562 leukemia 54.3% | MALME-3M melanoma 62.4% | MDA-MB-231 breast 50.8% | RXF 393 renal 23.1% | SF-268 CNS 28.3% | SF-295 CNS 29.2% | SF-539 CNS 73.3% | UACC-257 melanoma 87.9% | M14 melanoma 40.5%
active: NCI-H522 lung 0.675%
